# Only some compounds are listed: those with a hit (about 3.6% of all), similar ones and a draw of the others.
# Wnt act: activates Wnt/beta-catenin signaling in a reporter cell assay; activator, plate reader; activation, % at 9.35 µM; 300,000 tested, 1.2% active; AID 743398; in the data active means activation above about 30%, passing the limit was not always enough; inconclusive means no clear call, values can overlap the other calls;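 further: 0% = neutral control wells and 100% = positive control wells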
# PHOSPHO1 block: inhibitors of human PHOSPHO1 phosphatase | Q8TCT1 | recombinant PHOSPHO1, absorbance phosphatase assay | inhibition, % at 13.3 µM | 290,000 tested, 1.1% active | AID 1565; in the data active means inhibition above about 60%
# Target sequence (Q8TCT1 whole entry, looked up): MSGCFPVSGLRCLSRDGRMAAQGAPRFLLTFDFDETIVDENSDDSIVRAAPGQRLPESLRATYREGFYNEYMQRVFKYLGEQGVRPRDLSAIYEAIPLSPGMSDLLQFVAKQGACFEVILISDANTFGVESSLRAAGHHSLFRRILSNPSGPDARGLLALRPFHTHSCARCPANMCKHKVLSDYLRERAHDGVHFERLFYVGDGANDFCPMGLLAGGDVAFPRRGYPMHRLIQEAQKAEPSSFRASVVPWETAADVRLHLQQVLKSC
# A3G deaminase: APOBEC3G (human) deaminase inhibition. Q9HC16. recombinant A3G, ssDNA deamination FAM/TAMRA fluorescence. inhibition, % at 20 µM. 330,000 tested, 0.28% active. AID 493012;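 active means inhibition of at least 40% at 20 µM, with no more than 30% in the related APOBEC3A deaminase screen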;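 further: plate controls were DMSO wells with A3G for no effect and wells lacking A3G enzyme for full effect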
# A3A deaminase: human APOBEC3A DNA deaminase inhibition | inhibition, % at 20 µM | 330,000 tested, 0.41% active | AID 493011 | recombinant A3A, FAM/TAMRA ssDNA deamination fluorescence | P31941;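 active means at least 40% inhibition at 20 µM here, with at most 30% in a related deaminase screen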;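 further: plate controls were A3A with DMSO for no effect and wells lacking A3A enzyme for full effect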
# Target sequence (P31941 whole entry, looked up): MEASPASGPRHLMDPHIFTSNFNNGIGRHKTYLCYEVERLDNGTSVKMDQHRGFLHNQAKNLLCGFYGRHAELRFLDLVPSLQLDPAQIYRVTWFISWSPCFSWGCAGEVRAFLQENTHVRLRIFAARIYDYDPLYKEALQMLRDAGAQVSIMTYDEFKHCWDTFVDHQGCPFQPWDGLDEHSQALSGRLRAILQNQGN
# esBAF inh: SWI/SNF esBAF complex inhibition | mouse ES cells, Bmi1-luciferase knock-in reporter, 24 h; 100% = twice the neutral-well signal | 350,000 tested, 2% active | reporter increase, % at 12.5 µM; in the data active means activation above about 40%; inconclusive means no clear call, values can overlap the other calls;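 further: 0% = median of the plate's neutral control wells and 100% = double that signal; a rise in the Bmi1 reporter signal indicates esBAF inhibition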
# MITF act: MITF TRPM1 promoter activation in melanoma cells; 300,000 tested, 0.75% active; activation, % at 12.5 µM; SK-MEL-5 TRPM1-promoter luciferase, 24 h; % of positive control, neutral wells = 0;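 active means mean activation of at least 80% with every replicate also reaching 80%; inconclusive means mean reaches 80% but some replicate falls short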;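 further: 0% = neutral control wells and 100% = parthenolide positive control wells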
# * = called active by the depositor; ? = inconclusive; · = no result given.
SMILES,Wnt act,PHOSPHO1 block,A3G deaminase,A3A deaminase,esBAF inh,MITF act
C[C@@H]1CN([C@@H](C)CO)C(=O)c2cccc(NS(=O)(=O)c3cccs3)c2O[C@H]1CN(C)C(=O)NC1CCCCC1,·,·,·,·,4,·
Cc1ccc(S(=O)(=O)Nc2ccc3c(c2)C(=O)N([C@H](C)CO)C[C@H](C)[C@@H](CN(C)C(=O)C2CCCCC2)OCCCC[C@H](C)O3)cc1,·,·,·,·,5,·
COc1cccc(NC(=O)N(C)C[C@H]2Oc3ncc(C#Cc4cccnc4)cc3C(=O)N([C@@H](C)CO)C[C@@H]2C)c1,·,·,·,·,1,·
COc1ccc(/C=C/C(=O)c2ccc[nH]2)c(OC)c1OC,22,36,-3,-1,47*,·
CCC(=O)Nc1ccc2c(c1)OC[C@H](C)N(Cc1cncnc1)C[C@@H](C)[C@@H](OC)CN(C)C2=O,·,·,·,·,5,·
COc1cc(CNc2ccc3[nH]c(=O)[nH]c3c2)ccc1OCc1cccc(C)c1,19,30,-5,-2,20,17
COc1cccc(OCc2cc(C(=O)NCc3ccccn3)no2)c1,16,51,-3,-3,61*,110*
Cc1cccc(OCCNc2ncccc2[N+](=O)[O-])c1,3,·,·,·,74*,·
CN1[C@@H]2c3ccc(C4=CCCCC4)c(=O)n3C[C@@H]2[C@@H](CO)[C@@H]1C(=O)NCc1ccccc1,·,·,·,·,1,·
CC(=O)c1sc(NC(=O)c2ccco2)nc1-c1ccccc1,·,-13,-6,-1,62*,67
CCCCc1ccc(NC(=O)C2CCCO2)cc1 (stereo unspecified),·,47,-5,1,20,105*
COC(=O)N/N=C\C=C\c1ccc2c(c1)OCO2,·,-5,-6,-4,·,32
Cc1ccc(C(=O)NNC(=S)NC(=O)c2ccccc2)cc1,0,·,-3,0,·,15
CCOC(=O)c1c(NC(=O)Nc2ccccc2)sc(C)c1C,·,24,-7,-2,·,6
COc1ccccc1-c1oc2ccccc2c1-c1ccc2cc[nH]c2c1,-3,·,-4,0,-17,1
COc1ccc(C(=O)NC(=S)NC(C)(C)C)cc1Br,1,22,-7,-2,59*,48
C[C@H]1CN([C@@H](C)CO)C(=O)c2cccc(NS(=O)(=O)c3cccs3)c2O[C@H]1CN(C)Cc1ccc(-c2ccccc2)cc1,·,·,·,·,-2,·
CC(C)C#Cc1ccc2c(c1)O[C@H](CN(C)Cc1ccccc1)[C@H](C)CN([C@H](C)CO)S2(=O)=O,·,·,·,·,3,·
Cc1cc(C(=O)CSc2nnc(-c3ccc(Cl)cc3)n2CC2CCCO2)c(C)n1C (stereo unspecified),3,-18,-7,-5,·,2
COc1ccccc1-c1cnc2c(c1)C(=O)N([C@@H](C)CO)C[C@H](C)[C@@H](CN(C)CC1CCCC1)O2,·,·,·,·,-2,·
O=C(N/C=C/c1ccccc1)c1ccccc1,41*,·,1,4,·,109*
COc1cc2c(cc1NC(=O)c1ccc3c(c1)OCO3)oc1ccccc12,22,-10,-9,-3,47*,66
Cc1oc(-c2ccccc2F)nc1CSCC(=O)NC1CCC(C)CC1 (stereo unspecified),0,29,-4,-1,·,-14
C[C@H](CO)N1C[C@H](C)[C@@H](CN(C)Cc2ccc3c(c2)OCO3)Oc2c(NC(=O)Nc3ccccc3)cccc2C1=O,·,·,·,·,-2,·
O=C(Nc1cccc(C2=NCCN2)c1)Nc1cccc(C2=NCCN2)c1,-4,·,1,24,45*,-5
SMILES,Wnt act,PHOSPHO1 block,A3G deaminase,A3A deaminase,esBAF inh,MITF act
CCN1[C@@H]2c3ccc(-c4ccc(F)cc4)c(=O)n3C[C@@H]2[C@@H](CO)[C@@H]1C(=O)NCCc1cn(C)cn1,·,·,·,·,0,·
COCCNC(=O)c1cc(-c2ccc3c(c2)OCO3)on1,·,69*,-5,-2,-9,15
Cc1cccc(NC(=O)c2ccc(C(=O)c3ccccc3)cc2)n1,22,·,-2,2,-16,72
C=CCOn1c(=O)c(-c2cc3ccccc3o2)[n+]([O-])c2ccccc21,·,18,-6,-6,54*,39
CCOc1ccc(NC(=O)c2ccccc2SC)cc1,-1,-1,-7,-2,46*,75
COc1cccc(S(=O)(=O)N[C@H]2CC[C@@H](CCNC(=O)Nc3cc(F)ccc3F)O[C@H]2CO)c1,·,·,·,·,2,·
O=c1[nH]c(-c2ccco2)nc2sc3c(c12)CCCC3,39*,-1,-3,1,·,64
COc1cc(Cl)ccc1OCc1cc(C(=O)N2C[C@@H]3CCC[C@H]2C3)no1,38*,4,-3,0,92*,58
COc1ccc(-c2coc3cc(OC)ccc3c2=O)cc1,1,·,·,·,7,46
CSc1nc2ccc(NC(=O)c3ccc(F)c(F)c3)cc2s1,51*,17,-5,-3,·,70
O=C(C[C@H]1CC[C@@H](NC(=O)c2ccccc2)[C@@H](CO)O1)Nc1ccc(-c2ccccc2)cc1,·,·,·,·,12,·
C[C@@H]1CN([C@@H](C)CO)C(=O)c2cc(NC(=O)Nc3ccc(F)cc3)ccc2O[C@@H]1CN(C)C(=O)NC1CCCCC1,·,·,·,·,-3,·
C[C@H](CO)N1C[C@H](C)[C@H](CN(C)S(=O)(=O)c2cccs2)Oc2ccc(NC(=O)c3ccncc3)cc2CC1=O,·,·,·,·,0,·
CCCNC(=O)[C@H]1[C@H](CO)[C@H]2Cn3c(ccc(C4=CCCC4)c3=O)[C@H]2N1C(=O)C1CC1,·,·,·,·,1,·
Nc1nc2c(s1)CCc1c-2cnn1-c1ccccc1,·,106*,54*,-3,-6,9
CNC[C@H]1Oc2ccc(NC(=O)Cn3cnnn3)cc2CC(=O)N([C@@H](C)CO)C[C@@H]1C,·,·,·,·,4,·
CC(C)n1nnnc1SCC(=O)c1ccc2c(c1)OCCO2,30,38,-9,-2,47*,77
Nc1nc(-c2ccc3c(c2)CCO3)cs1,34*,57,-2,0,·,52
COc1ccc(NC(=O)COc2ccc(Br)cc2)c(OC)c1,6,60*,-3,0,16,20
Cc1ccc(NC(=O)N2CCc3ccccc3C2)cc1C,?,26,-7,1,61*,95*
Cc1ccc(C(=O)Nc2ccc(C(=O)N/N=C/c3c[nH]c4ccccc34)cc2)cc1,7,-5,-7,9,·,1
CCc1nnc(NC(=O)CSc2nc3c(cc2C#N)CCC3)s1,70*,-27,-1,3,-8,45
Cc1ccc(NC(=O)c2cnc3ccccc3n2)cc1C,42*,20,-3,-1,32,·
CO[C@H]1CN(C)C(=O)c2cc(NC(=O)NC(C)C)ccc2OC[C@@H](C)N(Cc2ccc(-c3ccccn3)cc2)C[C@@H]1C,·,·,·,·,72*,·
Clc1ccccc1CSc1cc2c(nn1)-c1ccccc1CC2,·,32,1,0,88*,58
O=C1CC(c2ccco2)Sc2nc3ccccc3n21 (stereo unspecified),47*,106*,-5,1,0,-1
CN(C)CCCNc1oc(-c2ccc(Cl)cc2)nc1C#N,·,-16,-3,-15,12,22
C[C@@H]1CN([C@H](C)CO)C(=O)c2cc(-c3ccc(F)cc3)cnc2O[C@H]1CN(C)C(=O)Nc1ccccc1F,·,·,·,·,-2,·
O=C(Nc1ccc([N+](=O)[O-])cc1)c1cccc([N+](=O)[O-])c1,40*,·,·,·,0,·
